Shown are actives, neighbours in structure and some others; about 21% of the full set was active somewhere.
NS1 function inh – influenza NS1 inhibition; Potency, µM (series often up to 46.1 µM), for the others: at the top dose activity, positive = more growth; 0.4% of 270,000 active; AID 2326; note: potency is the fitted concentration of half-maximal effect; actives are rising curves; nearly all actives have a fitted effect of over 50% in size
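Growth recovery, yeast-based: influenza A NS1 expressed in S. cerevisiae causes slow growth, and suppressors are detected by OD600. The parent strain without NS1 is used as positive control.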
Pf growth 96h – inhibits malaria parasite growth, 96 h. 6.9% of 320,000 active. P. falciparum luciferase reporter growth, 96 h. AID 504834. Potency, µM (series often up to 28.7 µM), inactives show top-dose activity change, negative = inhibition, actives largely listed as inhibitors; active = well fitted inhibition curve with a large enough effect; inconclusive = small, poorly fitted or top-dose-only effect, or another doubt; inactive = no such curve, though single readings can be large or run the other way; note: potency is the fitted concentration of half-maximal effect; % is set by controls: 0 for no effect and ±100 for the full control effect
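Two-generation exposure (96 h) targets delayed-death phenotype. Reporter parasites carrying integrated firefly luciferase, in red cells at 2% hematocrit and 0.05% parasitemia final, kept at 37 C, 5% CO2; luminescence loss indicates inhibition.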
SARS PLP yeast – SARS-CoV PLP inhibition in yeast; S. cerevisiae expressing SARS-CoV PLpro, growth rescue; Potency, µM (highest dose often 32.9 µM), without a hit: at the highest dose activity, positive = growth rescue, hits mostly activators; 0.19% of 330,000 active; note: potency is the fitted concentration of half-maximal effect; 0% is about no effect; nearly all actives have a fitted effect of over 55% in size
Cycloheximide cs – affects cycloheximide protein synthesis inhibition readout, counter-screen. cell reporter, cycloheximide protein synthesis inhibition counterscreen. max response, %. 12% of 300,000 active. AID 2314; in the data active = max response mostly above about 13%, no sharp cut-off; inactive = mostly below about 14%; note: read at 38.3 µM for the half of the compounds with a filed dose; 0% is about no effect
Pf growth 48h – inhibits P. falciparum growth in the first generation, 48 h. P. falciparum luciferase growth in erythrocytes, 48 h. Potency, µM (titrated, usually from 28.7 µM), for inactives: at the highest dose activity change, negative = inhibition, most hits filed as inhibitors. 5.9% of 310,000 active. AID 504832; active = well fitted inhibition curve with a large enough effect; inconclusive = small, poorly fitted or top-dose-only effect, or another doubt; inactive = no such curve, though single readings can be large or run the other way; note: potency is the fitted concentration of half-maximal effect; % is set by controls: 0 for no effect and ±100 for the full control effect
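Here the parasites carry a stable luciferase gene and grow inside erythrocytes in Albumax-based RPMI medium with compound for one erythrocytic cycle. Activity is scored as loss of luminescent signal.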
Shiga inhibitor – inhibitors of Shiga toxin in Vero cells; inhibition, % at 38.7 µM; Vero cells, Shiga toxin protein synthesis inhibition reporter; 9.2% of 290,000 active; in the data active = inhibition mostly above about 28%, no sharp cut-off; inactive = mostly below about 43%; note: 0% is about no effect
An asterisk follows results filed as active; ! = not active in a repeat; [ ] = dose if it differs, or a comment. Unless noted, calls come from the whole dose curve.

Cc1cc(/C=C(/C#N)c2nc3ccccc3[nH]2)c(C)n1-c1cc(C(=O)O)cc(C(=O)O)c1 was read as NS1 function inh 6%, Pf growth 96h 101%, SARS PLP yeast 1%, Cycloheximide cs -1, Pf growth 48h 1% and Shiga inhibitor -10.
For Cc1cnc(C(=O)Nc2ccc(F)cc2)cn1 the results were NS1 function inh -36%, Pf growth 96h 88%, SARS PLP yeast 1%, Cycloheximide cs 53*, Pf growth 48h 184% and Shiga inhibitor 99*.
For Cc1cc(C(=O)CSc2nn(-c3ccccc3)c(=S)s2)c(C)n1Cc1ccco1 the results were NS1 function inh inconclusive, SARS PLP yeast 2%, Cycloheximide cs 12, Pf growth 48h inconclusive and Shiga inhibitor 13.
CC1=CCC(C(C)(C)O)CC1 (stereo not drawn) was read as Pf growth 96h 14% and Pf growth 48h 3%.
For Cc1ccc(OCCNS(=O)(=O)c2cccs2)cc1 the results were NS1 function inh -4%, Pf growth 96h 15%[5.75 µM], SARS PLP yeast 6%, Cycloheximide cs 44*, Pf growth 48h -28% and Shiga inhibitor 56.
For O=C(Nc1nc2ccccc2s1)c1ccccc1 the results were NS1 function inh -4%, Pf growth 96h inactive, SARS PLP yeast -6%, Cycloheximide cs 28*, Pf growth 48h inactive and Shiga inhibitor 91*.
Screening O=C(CNC(=O)c1ccc(Cl)cc1Cl)OCc1nnc(-c2ccccc2Br)o1 returned SARS PLP yeast -6%.
CC[C@H](C)[C@@H](NC(=O)O[C@@H]1C(=O)c2cc(Br)ccc2O[C@H]1c1ccc2c(c1)OCO2)C(=O)OC was read as NS1 function inh 26%, Pf growth 96h 21%, SARS PLP yeast -6%, Cycloheximide cs 10, Pf growth 48h 31% and Shiga inhibitor 37.
Screening COc1ccc(-n2nc([N+](=O)[O-])c(=NCCc3ccc(Cl)cc3)n2O)cc1 returned NS1 function inh 4%, Pf growth 96h inconclusive, SARS PLP yeast -1%, Cycloheximide cs 16, Pf growth 48h inconclusive and Shiga inhibitor -4.
c1ccc(-c2ncc(CSc3nncn3-c3ccccc3)s2)cc1 was read as NS1 function inh -58%, Pf growth 96h inconclusive, SARS PLP yeast -4%, Cycloheximide cs 6 and Shiga inhibitor 19.
`CC1CCc2sc(C(=O)OCC(=O)NCc3ccc(F)cc3)cc2C1` (stereo not drawn) gave NS1 function inh -10%, Pf growth 96h -3%, SARS PLP yeast -19%, Cycloheximide cs 4, Pf growth 48h 1% and Shiga inhibitor -8.
Screening N#Cc1ccccc1NC(=O)c1ccc(-c2ccccc2Cl)o1 returned NS1 function inh -14%[9.22 µM], SARS PLP yeast -6%, Cycloheximide cs 30*, Pf growth 48h 146% and Shiga inhibitor 123*.
Screening COc1ccc(-c2nc(N)n(C(=O)c3ccccc3Cl)n2)cc1 returned NS1 function inh 13%, Pf growth 96h 39%, SARS PLP yeast -14%, Cycloheximide cs 8, Pf growth 48h 12% and Shiga inhibitor -2.
`CCN(CC)C(=O)CSc1nc2ccccc2c(=O)[nH]1` gave NS1 function inh -16%, Pf growth 96h -25%, SARS PLP yeast 3%, Cycloheximide cs 9.0*, Pf growth 48h -5% and Shiga inhibitor 7.
CCOC(=O)c1c(C)n(C)c2ccc(O)c(CN3CCC(C)CC3)c12 was read as NS1 function inh -13%, Pf growth 96h 10µM*, SARS PLP yeast -3%, Cycloheximide cs 1, Pf growth 48h inconclusive and Shiga inhibitor 17.
COc1cc2c(cc1O)[C@@H]1Cc3ccc(OC)c(O)c3CN1CC2 was read as Pf growth 96h 6.6µM* and Pf growth 48h 12µM*.
CCCC1=C(C(=O)OCC)C(c2ccccc2OC)NC(=O)N1 (stereo not drawn) was read as NS1 function inh 3%, Pf growth 96h 10%, SARS PLP yeast 2%, Cycloheximide cs -3, Pf growth 48h -12% and Shiga inhibitor 12.
For CC[N+](CC)(CC)CCCCOc1ccc2c(c1)C(=O)c1cc(OCCCC[N+](CC)(CC)CC)ccc1-2 the results were NS1 function inh -2%, Pf growth 96h inconclusive, SARS PLP yeast -1%, Cycloheximide cs 0, Pf growth 48h 0.066µM* and Shiga inhibitor 22.
For Nc1nonc1-c1noc(N2CCCCC2)n1 the results were NS1 function inh -6%, Pf growth 96h 32%, SARS PLP yeast 0%, Cycloheximide cs 30*, Pf growth 48h 96% and Shiga inhibitor 80*.
For O=C(CSCC(=O)N1CCCCC1)OCC(=O)c1c[nH]c2ccccc12 the results were NS1 function inh -7%, Pf growth 96h 46%, SARS PLP yeast 0%, Cycloheximide cs -3, Pf growth 48h inconclusive and Shiga inhibitor 1.
Cc1csc(-c2coc3cc(O)cc(C)c3c2=O)n1 was read as NS1 function inh -32%, Pf growth 96h 116%, SARS PLP yeast -6%, Cycloheximide cs 30*, Pf growth 48h 136% and Shiga inhibitor 108*.
Screening O=S(=O)(/N=C(/Nc1nc2ccccc2s1)c1ccccc1)c1ccccc1 returned Pf growth 96h 108%, SARS PLP yeast -2% and Pf growth 48h 123%.
For Nc1c(C(=O)NCCN2CCOCC2)c2nc3ccccc3nc2n1Cc1ccccc1 the results were NS1 function inh 0%, Pf growth 96h inconclusive, SARS PLP yeast 1%, Cycloheximide cs 2, Pf growth 48h inconclusive and Shiga inhibitor 14.
`COC1C(OC(=O)c2ccc(C)[nH]2)C(O)C(Oc2ccc3c(O)c(NC(=O)c4ccc(O)c(CC=C(C)C)c4)c(=O)oc3c2Cl)OC1(C)C` (stereo not drawn) gave NS1 function inh inconclusive, Pf growth 96h inconclusive, SARS PLP yeast 1%, Cycloheximide cs -2, Pf growth 48h 5.9µM* and Shiga inhibitor -5.
Nc1ccc2ccc3cccc[n+]3c2c1 was read as NS1 function inh -36%, Pf growth 96h inconclusive, SARS PLP yeast -7%, Cycloheximide cs -2 and Pf growth 48h 0.41µM*.
Screening CCN(CCn1cccn1)C(=O)CCc1nnc(CCCc2ccccc2)o1 returned NS1 function inh -4%, Pf growth 96h 32%, SARS PLP yeast 0%, Cycloheximide cs 36*, Pf growth 48h -5% and Shiga inhibitor 99*.
Cc1cc(S(=O)(=O)N2CCCC(C(=O)Nc3ccc(C(=O)O)cc3)C2)ccc1Cl (stereo not drawn) was read as NS1 function inh 2%, Pf growth 96h 6%, SARS PLP yeast -1%, Cycloheximide cs -6, Pf growth 48h -15% and Shiga inhibitor -3.
